Screening results from PubChem.
An excerpt weighted towards active compounds, which were near 2.3% of everything screened.
Mcl1-Bid inh: Mcl-1/Bid binding inhibitors, primary screen, biochemical, TR-FRET, 1536-well; inhibition, % at 21.7 µM; TR-FRET Mcl-1/Bid-Dy647 peptide binding; Induced myeloid leukemia cell differentiation protein Mcl-1 (Homo sapiens), Q07820; hit rate 0.97% among 220,000;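 active = compounds that cut the binding signal by more than half at the single screening dose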;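 also: His-tagged Mcl-1 with europium anti-His antibody binding Bid BH3 peptide; 0% = Mcl-1 plus peptide wells and 100% = peptide-only wells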
GLD-1 RNA inh: GLD-1/TGE RNA complex disruptors, primary screen, biochemical, fluorescence polarization | Female germline-specific tumor suppressor gld-1 (Caenorhabditis elegans), Q17339 | purified GLD-1 + fluorescein TGE RNA | inhibition, % at 5.96 µM | hit rate 0.44% among 320,000;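 active = percent inhibition above a per-plate cutoff, the plate mean of test compounds plus 3 SD, cut at about 30% in these data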;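 also: 0% = DMSO wells with GLD-1 and probe and 100% = wells lacking GLD-1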
Target sequence (Q17339 whole entry, looked up): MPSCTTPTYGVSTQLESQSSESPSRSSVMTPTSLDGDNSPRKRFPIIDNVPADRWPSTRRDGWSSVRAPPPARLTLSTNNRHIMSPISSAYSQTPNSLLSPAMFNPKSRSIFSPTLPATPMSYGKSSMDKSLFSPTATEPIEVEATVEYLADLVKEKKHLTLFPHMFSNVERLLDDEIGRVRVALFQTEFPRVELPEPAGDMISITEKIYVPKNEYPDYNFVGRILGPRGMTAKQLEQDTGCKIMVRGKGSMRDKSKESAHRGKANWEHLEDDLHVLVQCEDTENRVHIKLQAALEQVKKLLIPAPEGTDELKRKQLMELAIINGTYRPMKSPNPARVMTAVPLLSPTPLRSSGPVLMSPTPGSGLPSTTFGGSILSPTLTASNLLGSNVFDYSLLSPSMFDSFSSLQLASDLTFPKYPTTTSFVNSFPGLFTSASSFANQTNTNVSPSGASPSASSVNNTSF
Mcl1-Noxa inh: Mcl-1/Noxa binding inhibitors, primary screen, biochemical, TR-FRET, 1536-well | TR-FRET Mcl-1/Noxa peptide binding, 2 h | hit rate 1.5% among 220,000 | AID 1022, 2008 | inhibition, % at 21.7 µM;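 active = compounds that cut the protein-peptide binding signal by more than 50% relative to plate controls in a single-dose test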;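 also: His-tagged Mcl-1 with rhodamine Noxa BH3 peptide and terbium anti-His antibody; 0% = Mcl-1 plus Noxa peptide wells and 100% = peptide-only wells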
MCL1-BIM inh: inhibitors of MCL1 binding to BIM-BH3, primary screen, biochemical, fluorescence polarization. hit rate 0.68% among 320,000. Induced myeloid leukemia cell differentiation protein Mcl-1 (Homo sapiens), Q07820. AID 2057, 2009. inhibition, % at 10.9 µM. GST-MCL1 / FITC-Bim-BH3 fluorescence polarization;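 active = inhibition above the mean inhibition of all tested compounds plus 3 SD, set per campaign, cut at about 40% in these data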;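 also: 0% = DMSO wells and 100% = unlabeled Bim-BH3 peptide control; higher means more loss of mP so more displacement of Bim peptide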
Bcl-xL primary: inhibitors of human Bcl-xL, primary screen, biochemical, fluorescence polarization, HTS | Bcl-2-like protein 1 (Homo sapiens), Q07817 | GST-Bcl-xL / FITC-Bim BH3 peptide fluorescence polarization | inhibition, % at 10.9 µM | hit rate 0.7% among 320,000;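 active = inhibition above the mean of all tested compounds plus 3 SD, cutoff set per campaign, cut at about 30% in these data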;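 also: 0% = DMSO wells and 100% = unlabeled Bim-BH3 peptide competitor; inhibitors lower millipolarization by displacing the labeled peptide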
Mcl-1 Bim block: inhibitors of Bim peptide binding to Mcl-1, primary screen, biochemical, bead-based flow cytometry, multiplex | Bim peptide-Mcl-1 binding | hit rate 0.1% among 190,000 | inhibition, % at 10 µM | Induced myeloid leukemia cell differentiation protein Mcl-1 (Homo sapiens), Q07820; in the data active = inhibition above about 40%;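 also: 0% = no compound tracer wells and 100% = peptide blocker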
Starred values were filed as active, the others as inactive.

`O=C(NC(c1ccccc1)c1cc(Cl)c2cccnc2c1O)c1cccnc1` (centres undefined) gave Mcl1-Bid inh -18.1, GLD-1 RNA inh 3.3, Mcl1-Noxa inh -26.8, MCL1-BIM inh 7.8, Bcl-xL primary 5.6 and Mcl-1 Bim block -4.0.
O=C(CSc1nnc(C2CC2)n1Cc1ccccc1)N1CCNC1=O was read as GLD-1 RNA inh -0.2.
For COC(=O)c1cc2sc(Cl)cc2n1CC(=O)Nc1cccc(SC)c1 the results were Mcl1-Bid inh 95.8*, GLD-1 RNA inh 2.9, Mcl1-Noxa inh -6.7, MCL1-BIM inh -4.3, Bcl-xL primary -3.1 and Mcl-1 Bim block 0.0.
`Cc1cc(=O)c2cc3nc(-c4cccnc4)oc3c(Br)c2o1` gave Mcl1-Bid inh -51.9, GLD-1 RNA inh 1.7, Mcl1-Noxa inh 53.9*, MCL1-BIM inh 37.8 and Bcl-xL primary 11.8.
`COc1ccc(Cn2nnnc2C(c2ccccc2OC)N2CCC(C(N)=O)CC2)cc1` (centres undefined) gave Mcl1-Bid inh -15.4, GLD-1 RNA inh 2.0, Mcl1-Noxa inh -12.7, MCL1-BIM inh 6.0, Bcl-xL primary 6.4 and Mcl-1 Bim block 0.0.
Screening O=C(c1ccccc1)C(O)c1ccccc1 (centres undefined) returned GLD-1 RNA inh -0.2, MCL1-BIM inh 2.5 and Bcl-xL primary 4.5.
For Cc1ccc(/C=C/C2=Cc3c(sc(NC(=O)CSc4n[nH]c(N)n4)c3C#N)C(C)(C)C2)o1 the results were Mcl1-Bid inh -30.0, GLD-1 RNA inh 37.0*, Mcl1-Noxa inh 96.9*, MCL1-BIM inh 60.7*, Bcl-xL primary 53.8* and Mcl-1 Bim block 8.0.
O=C(CSc1ccc(-c2ccco2)nn1)c1cccc([N+](=O)[O-])c1 was read as Mcl1-Bid inh -44.6, GLD-1 RNA inh 1.3, Mcl1-Noxa inh 33.0, MCL1-BIM inh 65.9*, Bcl-xL primary 25.5 and Mcl-1 Bim block -1.0.
Cc1ccccc1NC(=O)/C=C/c1ccc([N+](=O)[O-])s1 was read as Mcl1-Bid inh 51.8*, GLD-1 RNA inh -1.5, Mcl1-Noxa inh 14.2, MCL1-BIM inh 0.0, Bcl-xL primary 2.1 and Mcl-1 Bim block -6.0.
CCOc1cc(/C=N/Nc2nncc(-c3ccccc3)n2)ccc1O was read as Mcl1-Bid inh -43.1, GLD-1 RNA inh 1.3, Mcl1-Noxa inh 33.2, MCL1-BIM inh 8.6, Bcl-xL primary 10.3 and Mcl-1 Bim block 6.0.
`CSc1nc(N(CCO)CCO)c2sc3nc(-c4ccco4)c4c(c3c2n1)CCC4` gave Mcl1-Bid inh 80.0*, Mcl1-Noxa inh 106.7* and Mcl-1 Bim block 9.0.
For O=C(Cc1cccs1)Nc1ccc(-c2nnn(CC(=O)N3CCOCC3)n2)cc1 the results were Mcl1-Bid inh -35.9, GLD-1 RNA inh 1.9, Mcl1-Noxa inh 55.7*, MCL1-BIM inh 37.1, Bcl-xL primary 10.0 and Mcl-1 Bim block -2.0.
For CCOC(=O)c1[nH]cnc1C(=O)Nc1ccncc1 the results were Mcl1-Bid inh 83.4*, GLD-1 RNA inh 5.8, Mcl1-Noxa inh -11.1, MCL1-BIM inh 1.2, Bcl-xL primary -2.0 and Mcl-1 Bim block -1.0.
Cn1c(=O)c2c(nc(CN3CCN(Cc4ccccc4)CC3)n2Cc2ccccc2)n(C)c1=O was read as Mcl1-Bid inh -11.5, Mcl1-Noxa inh 12.9 and Mcl-1 Bim block 0.0.
CC(=O)c1cccc(NC(=O)CSc2ccc(-c3ccco3)nn2)c1 was read as GLD-1 RNA inh 3.8, MCL1-BIM inh 10.1 and Bcl-xL primary 9.2.
CC1(c2ccccc2)NC(=O)N(CC(=O)Nc2ccc(N3CCOCC3)cc2)C1=O (centres undefined) was read as GLD-1 RNA inh 2.2.
`CC(=O)Oc1ccc(NC(=O)CSc2ccccc2)cc1` gave Mcl1-Bid inh 7.8, GLD-1 RNA inh 2.9, Mcl1-Noxa inh 74.5*, MCL1-BIM inh 2.3, Bcl-xL primary 0.7 and Mcl-1 Bim block 0.0.
